Source: PubChem BioAssay AID1159580 (chemical genetic matrix, 2015)
Among all 5,500 compounds or so, about 2,000 (36%) were called active. Another 18% or so got no clear call; they are omitted. No stated cut-off is given here; in the data, active means normalized growth mostly below about 0.91 (no sharp cut-off); inconclusive means no clear call, values can overlap the other calls; inactive means mostly above about 0.92. This is one part of the list.

Assay: chemical genetic growth profiling, strain panel (AID 1159580);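 further: tested at 20 µM; growth read once vehicle control cultures reached saturation at 30 °C; 1 = growth at the plate median or of vehicle wells; lower values mean less growth of the strain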
Settings: S. cerevisiae deletion strains, growth OD

Measured: normalized growth

C[C@H]1O[C@H](O[C@H]2[C@H](O)[C@@H](O)[C@@H](O[C@H]3[C@H](O)[C@@H](O)C(O)O[C@@H]3CO)O[C@@H]2CO)[C@H](O)[C@@H](O)[C@@H]1N[C@H]1C=C(CO)[C@@H](O)[C@H](O)[C@H]1O (some centres undefined)
inactive: locus YAL021C, strain ccr4, hits give low values 0.999 | locus YAL026C, strain drs2, hits give low values 1.03 | locus YAL030W, strain snc1, hits give low values 0.993 | locus YBL061C, strain skt5, hits give low values 0.984 | locus YBR009C, strain hhf1, hits give low values 1.01 | locus YBR023C, strain chs3, hits give low values 1.01 | locus YBR171W, strain sec66, hits give low values 0.979 | locus YBR231C, strain swc5, hits give low values 0.982 | locus YBR279W, strain paf1, hits give low values 1.01 | locus YCL011C, strain gbp2, hits give low values 1.03 | locus YCL016C, strain dcc1, hits give low values 1.02 | locus YCL069W, strain vba3, hits give low values 1 | locus YCR088W, strain abp1, hits give low values 0.991 | locus YDL005C, strain med2, hits give low values 1 | locus YDL040C, strain nat1, hits give low values 0.99 | locus YDR001C, strain nth1, hits give low values 0.995 | locus YDR069C, strain doa4, hits give low values 0.985 | locus YDR137W, strain rgp1, hits give low values 0.998 | locus YDR159W, strain sac3, hits give low values 0.981 | locus YDR195W, strain ref2 0.936 | locus YDR297W, strain sur2, hits give low values 0.988 | locus YDR334W, strain swr1, hits give low values 0.983 | locus YDR335W, strain msn5, hits give low values 0.974 | locus YDR392W, strain spt3, hits give low values 1.04 | locus YEL003W, strain gim4, hits give low values 0.974 | locus YEL037C, strain rad23, hits give low values 0.988 | locus YEL061C, strain CIN8 (second series), hits give low values 0.994 | locus YER015W, strain faa2, hits give low values 1.01 | locus YER016W, strain bim1, hits give low values 1 | locus YER111C, strain swi4, hits give low values 0.984 | locus YER155C, strain BEM2 (second series), hits give low values 0.977 | locus YFR010W, strain ubp6, hits give low values 0.978 | locus YGL167C, strain pmr1, hits give low values 0.974 | locus YGL173C, strain kem1, hits give low values 0.955 | locus YGL227W, strain vid30, hits give low values 0.987 | locus YGL240W, strain doc1, hits give low values 0.964 | locus YGL253W, strain hxk2, hits give low values 0.999 | locus YHR013C, strain ard1, hits give low values 0.992 | locus YHR027C, strain rpn1, hits give low values 1.01 | locus YHR030C, strain SLT2, hits give low values 0.955 | locus YHR079C, strain IRE1, hits give low values 0.959 | locus YHR142W, strain chs7, hits give low values 0.989 | locus YJL092W, strain hpr5, hits give low values 0.977 | locus YJL095W, strain BCK1 (second series), hits give low values 0.993 | locus YJL095W, strain BCK1, hits give low values 0.957 | locus YJL115W, strain asf1, hits give low values 0.974 | locus YJL129C, strain trk1, hits give low values 0.969 | locus YJL154C, strain vps35, hits give low values 0.964 | locus YJL164C, strain tpk1, hits give low values 1.01 | locus YJL166W, strain qcr8, hits give low values 0.971 | locus YJL187C, strain SWE1, hits give low values 0.999 | locus YJR066W, strain TOR1, hits give low values 0.916 | locus YKL160W, strain elf1, hits give low values 0.968 | locus YKR026C, strain gcn3, hits give low values 0.995 | locus YKR091W, strain srl3, hits give low values 0.988 | locus YLL001W, strain dnm1, hits give low values 0.945 | locus YLL026W, hits give low values 1.01 | locus YLL041C, strain sdh2, hits give low values 0.988 | locus YLR027C, strain aat2, hits give low values 0.993 | locus YLR113W, strain HOG1, hits give low values 0.933 | locus YLR221C, strain rsa3, hits give low values 1.03 | locus YLR258W, strain gsy2, hits give low values 1.01 | locus YLR262C, strain YPT6 (second series), hits give low values 0.959 | locus YLR320W, strain mms22, hits give low values 1.01 | locus YLR342W, strain FKS1, hits give low values 0.973 | locus YLR357W, strain rsc2, hits give low values 0.985 | locus YLR370C, strain arc18, hits give low values 0.993 | locus YLR384C, strain iki3, hits give low values 0.977 | locus YML120C, strain ndi1, hits give low values 0.98 | locus YMR058W, strain fet3, hits give low values 0.996 | locus YMR125W, strain sto1, hits give low values 0.996 | locus YMR129W, hits give low values 0.989 | locus YMR205C, strain PFK2, hits give low values 0.983 | locus YMR231W, strain pep5, hits give low values 0.991 | locus YNL071W, strain lat1, hits give low values 1.01 | locus YNL183C, strain NPR1, hits give low values 0.923 | locus YNL209W, strain ssb2, hits give low values 1.01 | locus YNL248C, strain rpa49, hits give low values 1.01 | locus YNL322C, strain KRE1 (second series), hits give low values 0.988 | locus YNR049C, strain mso1, hits give low values 0.987 | locus YOR001W, strain rrp6, hits give low values 0.96 | locus YOR070C, strain gyp1, hits give low values 1.01 | locus YOR080W, strain dia2, hits give low values 0.98 | locus YOR083W, strain WHI5, hits give low values 0.987 | locus YOR106W, strain vam3, hits give low values 0.979 | locus YOR231W, strain MKK1, hits give low values 0.953 | locus YOR265W, strain rbl2, hits give low values 0.992 | locus YOR270C, strain vph1, hits give low values 1 | locus YOR290C, strain snf2, hits give low values 1.01 | locus YPL051W, strain arl3, hits give low values 1 | locus YPL078C, strain atp4, hits give low values 0.948 | locus YPL106C, strain sse1, hits give low values 1.02 | locus YPL240C, strain hsp82, hits give low values 0.988 | locus YPL256C, strain CLN2, hits give low values 0.967
